Source: the supplement of paper PMC10981050
Values joined by “and” are separate entries in the source; they are usually repeats but may differ in a detail not shown here. Equal entries are not always repeated. Structures can show the parent of a compound that is named as a salt.

Assays:
Experiment in all cases: cell viability relative to vehicle control; higher = less cytotoxic
Conditions in all cases: 10 µM
[1] = tested on: K562
Outline: (§1)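 Four leukaemia lines, as CRISPR-edited mutant clones and isogenic wild-type clones, were tested against Selleck bioactive, kinase and epigenetic probe libraries after removal of identity-inconsistent compounds. Cells were exposed to a single 10 µM dose for 48 h, and CellTiter-Glo luminescence was then read. Viability was calculated relative to the on-plate vehicle control.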

[2] = tested on: MARIMO
Outline: as §1

[3] = tested on: MOLM14
Outline: as §1

[4] = tested on: OCI-AML2
Outline: as §1

Row | SMILES | cell viability ([1]; SRSF2 genotype: SRSF2 P95H/wt) | cell viability ([1]; SRSF2 genotype: SRSF2 wt/wt) | cell viability ([2]; SRSF2 genotype: SRSF2 P95H/wt) | cell viability ([2]; SRSF2 genotype: SRSF2 wt/wt) | cell viability ([3]; SRSF2 genotype: SRSF2 P95H/wt) | cell viability ([3]; SRSF2 genotype: SRSF2 wt/wt) | cell viability ([4]; SRSF2 genotype: P95H/wt) | cell viability ([4]; SRSF2 genotype: wt/wt)
1 | C[C@H]1CC[C@@H]2N(C1)C[C@H]1[C@@H]3C[C@H]4[C@@H](C[C@H](O)[C@H]5C[C@@H](O)CC[C@@]54C)[C@@H]3CC[C@@H]1[C@]2(C)O [Peimine] | 110% and 102% | 95.8% | 97.3% | 104% | 104% | 98.6% | 99.6% | 106%
2 | CC(=O)O[C@@H]1[C@H]2[C@@H](OC(=O)Cc3ccccc3)[C@@H](C)C[C@]2(OC(C)=O)C(=O)/C(C)=C/[C@@H]2[C@H](CC[C@]13CO3)C2(C)C [Euphorbia factor L1] | 105% and 96.6% | 100% | 89.8% | 102% | 102% | 104% | 95.9% | 105%
3 | CN(C)C1C(=O)C(C(N)=O)=C(O)C2(O)C(=O)C3=C(O)c4c(O)cccc4C(C)(O)C3CC12 (stereo not given) [Tetracycline hydrochloride] | 84.5% and 91.2% | 90.4% | 90.7% | 96.3% | 102% | 98.3% | 89.3% | 95.9%
4 | C=C[C@H]1CN2CC[C@@]3(C(=O)Nc4ccccc43)[C@@H]2C[C@@H]1/C(=C\OC)C(=O)OC [Isocorynoxeine] | 81.8% and 92.6% | 82.3% | 77.4% | 72.7% | 84.4% | 79.5% | 88.2% | 83.3%
5 | COc1cc2c(cc1OC)C(Cc1ccc(O)c(Oc3cc4c(cc3OC)CCN(C)C4Cc3ccc(O)cc3)c1)N(C)CC2.[O-][Cl+3]([O-])([O-])O (stereo not given) [Liensinine diperchlorate] | 87% and 79.8% | 77.4% | 64.6% | 76.3% | 61.7% | 77.2% | 63.7% | 63.7%
6 | CN1C2CC(O)CC1C1OC12 (stereo not given) [Scopine] | 100% and 97.1% | 95.5% | 101% | 103% | 97% | 100% | 93.6% | 106%
7 | O=C(O)C(=O)c1cn(Cc2ccccc2)c2ccc(-c3ccc(OC(F)(F)F)cc3)cc12 [Tiplaxtinin (PAI-039)] | 84.4% and 88.9% | 90.3% | 92.3% | 101% | 90.9% | 93.8% | 97.4% | 103%
8 | CCN1CC2(OC(=O)c3ccccc3NC(C)=O)CCC(OC)C34C1C(CC23)C1(O)CC(OC)C2CC4C1(O)C2OC (stereo not given) [Lappaconitine] | 99.3% and 109% | 100% | 108% | 103% | 103% | 105% | 111% | 91.9%
9 | C[N+]1(C)CCCC(OC(=O)C(O)(c2ccccc2)c2ccccc2)C1 (stereo not given) [mepenzolate bromide] | 106% and 102% | 98.9% | 103% | 112% | 104% | 104% | 101% | 105%
10 | CC(=O)O[C@@]12CO[C@@H]1C[C@H](O)[C@@]1(C)C(=O)[C@H](O)C3=C(C)[C@@H](OC(=O)[C@H](O)[C@@H](NC(=O)c4ccccc4)c4ccccc4)C[C@@](O)([C@@H](OC(=O)c4ccccc4)[C@H]21)C3(C)C [10-deacetyl-paclitaxel] | 25.2% and 36.9% | 34.3% | 7.89% | 4.88% | 9.1% | 3.82% | 10.3% | 15.4%
11 | COc1ccc(C=O)cc1O [Isovanillin] | 105% and 103% | 103% | 108% | 108% | 106% | 101% | 104% | 98.2%
12 | CN1CCN(c2nc3ccccc3nc2Cl)CC1 | 96.3% and 106% | 98.8% | 93.1% | 103% | 105% | 109% | 107% | 102%
13 | C=CC(=C)C [Isoprene] | 102% and 103% | 105% | 103% | 106% | 95.6% | 108% | 103% | 109%
14 | Cc1c([C@H](C)[C@@H]2NC[C@@H](C)C[C@H]2O)ccc2c1C[C@H]1[C@H]2CC=C2C[C@@H](O)CC[C@@]21C [Veratramine] | 73.9% and 73% | 75% | 64.7% | 64.5% | 81.1% | 89.6% | 47.1% | 62.9%
15 | CC(C)C1=CC(=O)[C@@](C)(C2[C@H](O)C[C@@]3(C)[C@@H]4CC=C5[C@@H](CC[C@@H](OC6OCC(O)C(O)C6OC6OC(C)C(O)C(O)C6O)C5(C)C)[C@]4(C)C(=O)C[C@]23C)O1 (stereo not given in full) [Picfeltarraenin IA] | 95.9% and 96.6% | 89.6% | 92.2% | 92.5% | 89.7% | 93.2% | 94.3% | 101%
16 | C[C@](O)(COc1ccc(C#N)cc1)C(=O)Nc1ccc(C#N)c(C(F)(F)F)c1 | 90.6% and 94.9% | 97.9% | 98.7% | 94.2% | 94% | 96.7% | 99.4% | 93.4%
17 | c1cc2c(cc1[C@H]1OC[C@H]3[C@@H]1CO[C@H]3c1ccc3c(c1)OCO3)OCO2 [Asarinin] | 99.6% and 99.4% | 102% | 91.7% | 104% | 100% | 103% | 89.1% | 89.4%
18 | CCN(CC)CCOC(=O)C(O)(c1ccccc1)c1ccccc1 [Benactyzine hydrochloride] | 87.1% and 93% | 84.2% | 93% | 98.4% | 92.6% | 94.4% | 89.8% | 92.6%
19 | COCC1(CO)C(=O)C2CCN1CC2 (stereo not given) | 35.9% and 43.5% | 63.5% | 65.3% | 57.5% | 9.18% | 3.69% | 14.8% | 15.9%
20 | O=C1C2CCN(CC2)C1(CO)CO | 74.5% and 85.5% | 73.3% | 83.6% | 73.8% | 34.1% | 41.8% | 56.2% | 47%

Row | SMILES | cell viability ([1]; SRSF2 genotype: SRSF2 P95H/wt) | cell viability ([1]; SRSF2 genotype: SRSF2 wt/wt) | cell viability ([2]; SRSF2 genotype: SRSF2 P95H/wt) | cell viability ([2]; SRSF2 genotype: SRSF2 wt/wt) | cell viability ([3]; SRSF2 genotype: SRSF2 P95H/wt) | cell viability ([3]; SRSF2 genotype: SRSF2 wt/wt) | cell viability ([4]; SRSF2 genotype: P95H/wt) | cell viability ([4]; SRSF2 genotype: wt/wt)
21 | OC(c1ccccc1)(c1ccccc1)C1CCNCC1 [Azacyclonol] | 93.7% and 92.3% | 95.1% | 85.4% | 94.4% | 94.7% | 97.8% | 89% | 94.5%
22 | CN1[C@@H]2CC[C@H]1C[C@@H](OC(=O)[C@H](CO)c1ccccc1)C2 [Hyoscyamine (Daturine)] | 104% and 93.5% | 91.9% | 104% | 107% | 99.2% | 102% | 95.4% | 113%
23 | COC1=CC23CCN(C)C(Cc4ccc(OC)c(O)c42)C3=CC1=O (stereo not given) [Sinoacutine] | 110% and 102% | 101% | 103% | 101% | 108% | 103% | 101% | 104%
24 | COc1ccc(N(C(=O)Oc2c(C)cccc2C)c2ccnc(Nc3ccc(N4CCN(C)CC4)cc3)n2)c(OC)c1 | 7.22% and 20.7% | 6.62% | 72.3% | 58.7% | 38.8% | 35.4% | 23.5% | 28.6%
25 | Fc1cc(F)c2c(c1)[C@H]1C=CC[C@H]1C(c1cccnc1)N2 (stereo not given in full) [Golgicide A] | 25.9% and 36.2% | 32.3% | 14.1% | 27.5% | 46.3% | 68.2% | 12.2% | 22.5%
26 | COC1CC(OC2CCC3(C)C4CCC5(C)C(C6=CC(=O)OC6)CCC5(O)C4CCC3(O)C2)OC(C)C1OC1OC(CO)C(O)C(O)C1O (stereo not given) [Periplocin] | 8.96% and 10.7% | 11.7% | 11.5% | 4.97% | 3.28% | 0.9% | 1.16% | 4.41%
27 | CCC(COC(=O)c1cc(OC)c(OC)c(OC)c1)(c1ccccc1)N(C)C (stereo not given) [Trimebutine maleate] | 99% and 90.6% | 98.2% | 87.9% | 90.3% | 88.9% | 98.2% | 89.9% | 97.4%
28 | COC1CC(OC2CCC3(C)C(CCC45OC46CCC(C(C)=O)C6(C)C(OC(C)=O)C(OC(=O)c4ccccc4)C35)C2)OC(C)C1OC1OC(C)C(O)C(OC)C1O (stereo not given) [Tenacissoside I] | 92.5% and 93.1% | 93.8% | 88.2% | 100% | 91.9% | 92.5% | 95% | 106%
29 | C[C@H]1CC(=O)C[C@@H]2CC[C@H]3[C@@H]4CC[C@H](O)[C@@]4(C)CC[C@@H]3[C@]21C [Mesterolone] | 84.1% and 79.7% | 83% | 71.6% | 82.2% | 79.9% | 84.7% | 75.6% | 80.7%
30 | COc1ccc2c(c1)[nH]c1c(C)nccc12 [Harmine hydrochloride] | 88.3% and 94.7% | 92.7% | 79.5% | 87.7% | 54.3% | 66.8% | 38.1% | 49.9%
31 | NCC(=O)O.[C-]#[O+].[C-]#[O+].[C-]#[O+].[Cl][Ru] | 104% and 93.3% | 96.2% | 88.5% | 99.2% | 88.6% | 90.8% | 91.9% | 114%
32 | O=C([O-])C(Cl)Cl.[Na+] [Sodium dichloroacetate (DCA)] | 96.5% and 94.6% | 97.6% | 96.1% | 104% | 95.3% | 99% | 96.7% | 101%
33 | O=[N+]([O-])c1ncc[nH]1 [Azomycin (2-Nitroimidazole)] | 102% and 103% | 101% | 101% | 101% | 95.3% | 100% | 97.8% | 96.8%
34 | O=C(O)c1nn(Cc2ccc(Cl)cc2Cl)c2ccccc12 [Lonidamine] | 97% and 107% | 101% | 107% | 97.7% | 98.1% | 95.6% | 99.5% | 92.2%
35 | CCN(Cc1ccc(Cl)nc1)/C(=C/[N+](=O)[O-])NC [Nitenpyram] | 98.8% and 88.3% | 99.9% | 94.5% | 99% | 97.7% | 98.6% | 95.2% | 99.8%
36 | CCC(=O)O[C@H]1CC[C@H]2[C@@H]3CC[C@H]4CC(=O)[C@H](C)C[C@]4(C)[C@H]3CC[C@]12C [Drostanolone Propionate] | 85.6% and 88.6% | 79.2% | 72.7% | 44.8% | 77.4% | 83.8% | 63.7% | 57.3%
37 | Cc1sc2c(c1C)C(c1ccc(Cl)cc1)=N[C@@H](CC(=O)OC(C)(C)C)c1nnc(C)n1-2 | 53.8% and 59.9% | 61.5% | 22.3% | 30.9% | 15.9% | 11.6% | 17.5% | 30.2%
38 | COc1ccc2c(c1)/C(=C/c1cnc[nH]1)C(=O)N2 | 91.8% and 96.2% | 88% | 33.7% | 39.8% | 22.1% | 3.31% | 15.4% | 24.6%
39 | O=C(O[C@H]1C[C@H]2CC[C@@H](C1)[N+]21CCCC1)C(O)(c1ccccc1)c1ccccc1 [Trospium chloride (Sanctura)] | 98.8% and 100% | 95.7% | 101% | 102% | 99.4% | 102% | 102% | 102%
40 | CC(C)=CCC[C@](C)(O)[C@H]1CC[C@]2(C)[C@@H]1[C@H](O)C[C@@H]1[C@@]3(C)CC[C@H](O[C@@H]4O[C@H](CO)[C@@H](O)[C@H](O)[C@H]4O)C(C)(C)[C@@H]3CC[C@]12C [20S-Ginsenoside Rh2] | 98.1% and 92.1% | 105% | 104% | 106% | 103% | 106% | 97.4% | 96.2%
